{
  "source": "PubChem BioAssay (EPA / NIEHS)",
  "note": "Active and inactive are the calls of the source. Rule for the calls: active = hit-call score of the fitted dose curve at least 0.9, where 1 is the maximum; inactive = score below 0.9.",
  "data": [
    {"experiment": "ATG_GLI_CIS: Attagene CIS-FACTORIAL HepG2 Assay for human Zinc Finger Protein GLI1 (AID 2282945)", "conditions": "HepG2, Attagene cis-factorial reporter mRNA, GLI element; actives raise or lower the signal", "how_it_was_run": "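HepG2 cells transiently transfected with cis-promoter multiplexed reporter units report endogenous transcription factor activity. After 24 h chemical exposure, reporter mRNA was quantified by RT-PCR, 6-FAM labelling, HpaI digestion and capillary electrophoresis, with bidirectional fitting against DMSO.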", "values": [
      {"smiles": "Cc1ccc(C(=O)O)o1", "outcome": "inactive"},
      {"smiles": "CC(C#N)(CCC(=O)O)N=NC(C)(C#N)CCC(=O)O", "note": "(stereo not drawn)", "outcome": "inactive"},
      {"smiles": "O=C(Cl)c1cccc(C(=O)Cl)c1", "outcome": "inactive"},
      {"smiles": "C=CC(=O)OCCn1c(=O)n(CCOC(=O)C=C)c(=O)n(CCOC(=O)C=C)c1=O", "outcome": "inactive"},
      {"smiles": "N#Cc1ccc(CC(=NNC(=O)Nc2ccc(OC(F)(F)F)cc2)c2cccc(C(F)(F)F)c2)cc1", "outcome": "inactive"},
      {"smiles": "CCCC/C=C\\CCCCCCCCCC=O", "outcome": "inactive"},
      {"smiles": "CC1(C)CCC(C)(C)c2cc(C(=O)Nc3ccc(C(=O)O)cc3)ccc21", "outcome": "inactive"},
      {"smiles": "O=c1oc(=O)c2cc3c(=O)oc(=O)c3cc12", "outcome": "inactive"},
      {"smiles": "CCCCCCCCCCCCSC", "outcome": "inactive"},
      {"smiles": "CCN(CC)CCOC(=O)c1ccc(N)cc1", "outcome": "inactive"},
      {"smiles": "NC(=O)c1ccccc1Cl", "AC50": "139 µM (active)"},
      {"smiles": "CCc1c(C)cc(N)c(CC)c1N", "outcome": "inactive"},
      {"smiles": "C=C(C)C1CCC(C)CC1O", "note": "(stereo not drawn)", "outcome": "inactive"},
      {"smiles": "CCOc1ccccc1OCC", "outcome": "inactive"},
      {"smiles": "CC1CCC(C(C)CS)CC1S", "note": "(stereo not drawn)", "outcome": "inactive"},
      {"smiles": "CN(C)CCCN", "outcome": "inactive"},
      {"smiles": "C=C(C)[C@@H]1CC[C@@H](C)C[C@@H]1O", "outcome": "inactive"},
      {"smiles": "O=S(=O)(O)NC1CCCCC1", "outcome": "inactive"},
      {"smiles": "CC1=CC(=O)NS(=O)(=O)O1", "outcome": "inactive"},
      {"smiles": "CC(C)CCCCCCCOC(=O)c1ccc(C(=O)OCCCCCCCC(C)C)c(C(=O)OCCCCCCCC(C)C)c1", "outcome": "inactive"},
      {"smiles": "C/C=C(\\C)C(=O)OCc1ccccc1", "outcome": "inactive"},
      {"smiles": "CC(C)C[C@H]1C(=O)N2CCC[C@H]2[C@]2(O)O[C@](NC(=O)[C@@H]3C=C4c5cccc6[nH]c(Br)c(c56)C[C@H]4N(C)C3)(C(C)C)C(=O)N12", "outcome": "inactive"},
      {"smiles": "COC(=O)c1ccc(C)cc1", "outcome": "inactive"},
      {"smiles": "C=C(C)[C@@H]1CCC2=CC(=O)C[C@@H](C)[C@]2(C)C1", "outcome": "inactive"},
      {"smiles": "CC1(C)[C@H]2CC[C@]1(C)[C@H](O)C2", "outcome": "inactive"},
      {"smiles": "CC(=O)OCCOC(C)=O", "outcome": "inactive"},
      {"smiles": "CCCCC(CC)COCCC#N", "note": "(stereo not drawn)", "outcome": "inactive"},
      {"smiles": "CCCCCCCCC", "outcome": "inactive"},
      {"smiles": "CC1CCC2CC1C2(C)C", "note": "(stereo not drawn)", "outcome": "inactive"},
      {"smiles": "CC(C)(N)CO", "outcome": "inactive"},
      {"smiles": "CCCCC(CC)COC(=O)/C=C\\C(=O)OCC(CC)CCCC", "note": "(stereo not drawn)", "outcome": "inactive"},
      {"smiles": "Nc1cccc(S(=O)(=O)c2cccc(N)c2)c1", "outcome": "inactive"},
      {"smiles": "O=c1[nH]nnc2ccccc12", "outcome": "inactive"},
      {"smiles": "C=C(C)C(=O)OCc1ccccc1", "outcome": "inactive"},
      {"smiles": "CCCCCCCCC=O", "outcome": "inactive"},
      {"smiles": "Cc1ccc(C(C)C)cc1O", "outcome": "inactive"},
      {"smiles": "C=CCOC(=O)CCC1CCCCC1", "outcome": "inactive"},
      {"smiles": "Cc1cccc(Nc2ccccc2C(=O)O)c1C", "outcome": "inactive"}
    ]}
  ]
}
